The results in this text go back to PubChem BioAssay (EPA / NIEHS).

“And” between values parts separate entries of the source, which are not always exact repeats. Equal values may be shown once. Inconclusive results are not listed. The source made the active and inactive calls. Rule for the calls, unless noted: active = hit-call score of the fitted dose curve at least 0.9, where 1 is the maximum; inconclusive = response in the unintended direction; inactive = score below 0.9.

Assay [1] addresses Cellular tumor antigen p53 (Homo sapiens) (UniProt P04637). Kind of assay: TOX21_p53_BLA_p5_ratio: Tox21 HCT-116 p53 Agonism Beta-lactamase Assay, Ratio, Phase 5 (AID 2283599). In short, it runs like this:
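HCT-116 cells carrying a p53-inducible beta-lactamase reporter were seeded at 4000 cells/well and dosed after 5 h with compound in DMSO (217-fold dilution). After 16 h at 37C, CCF4-AM substrate was added for 2 h, and the 460/530 nm emission ratio was scored as gain-of-signal versus DMSO.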

Assay [2] in a line: TOX21_p53_BLA_p5_viability: Viability Assessment in the Tox21 HCT-116 p53 Agonism Beta-lactamase Assay, Phase 5 (AID 2283600). A digest of the protocol: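 After the 460/530 nm beta-lactamase measurement, the wells received an ATP-detection luciferase reagent; signal was read 30 min later at RT. Compound treatment lasted 16 h on cells pre-incubated 5 h post-seeding.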
Assay [3] deals with Cellular tumor antigen p53 (Homo sapiens) (UniProt P04637). Kind of assay: TOX21_p53_BLA_p4_ratio: Tox21 HCT-116 p53 Agonism Beta-lactamase Assay, Ratio, Phase 4 (AID 2283601). In short, it runs like this:
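HCT116 cells carrying an inducible beta-lactamase reporter were plated at 4000 cells/well, rested 5 h, then exposed to compounds in DMSO (217-fold dilution) for 16 h at 37C. CCF4-AM substrate was loaded 2 h at room temperature; 460/530 nm emission ratio scored gain-of-signal versus DMSO.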

Assay [4] can be described thus: Tanguay_ZF_120hpf_MORT_legacy: (Legacy) Oregon State University Tanguay Lab 120 Hour Post-fertilization zebrafish Assay for Mortality (AID 2283633). A digest of the protocol:
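Static waterborne exposure from 6 to 120 hpf at 28C of single dechorionated wild-type (5D) embryos per well, 0.64% DMSO final. Death recorded present/absent by brightfield at 24 and 120 hpf.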

Assay [5] is described as follows: Tanguay_ZF_120hpf_YSE_legacy: (Legacy) Oregon State University Tanguay Lab 120 Hour Post-fertilization zebrafish Assay for Yolk Sac Edema (AID 2283634). In short, it runs like this:
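Presence or absence of yolk sac edema was recorded at 120 hpf in surviving larvae. These were wild-type Tropical 5D embryos, chorion removed at 4 hpf, held in static exposure at 28C from 6 hpf with 0.64% DMSO vehicle.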

The nature of assay [6]: Tanguay_ZF_120hpf_EYE_legacy: (Legacy) Oregon State University Tanguay Lab 120 Hour Post-fertilization zebrafish Assay for Eye Malformation (AID 2283636).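 Note: binary presence or absence of eye malformation scored by brightfield in 120 hpf larvae.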 In short, it runs like this: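 Dechorionated wild-type Tropical 5D zebrafish embryos were exposed statically from 6 hpf, one per well, to 120 hpf at 28C in sealed, foil-covered plates with 0.64% DMSO. Eye malformation was scored present/absent by brightfield microscopy against DMSO controls.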

Assay [7] is described as follows: Tanguay_ZF_120hpf_SNOU_legacy: (Legacy) Oregon State University Tanguay Lab 120 Hour Post-fertilization zebrafish Assay for Snout Malformation (AID 2283637). In short, it runs like this:
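Tropical 5D wild-type zebrafish embryos, dechorionated with pronase at 4 hpf, were exposed singly from 6 hpf to 120 hpf statically at 28C in 0.64% DMSO. Snout malformation was scored present/absent by brightfield microscopy, fitted against DMSO.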

Assay [8] can be described thus: Tanguay_ZF_120hpf_JAW_legacy: (Legacy) Oregon State University Tanguay Lab 120 Hour Post-fertilization zebrafish Assay for Jaw Malformation (AID 2283638).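 For AC50: active means more embryos with jaw malformation than DMSO controls.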 In short, it runs like this:
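Binary jaw-malformation call at 120 hpf by brightfield microscopy. Embryos (Tropical 5D strain, chorion removed at 4 hpf) were dosed statically at 6 hpf, one per well, at 28C with 0.64% DMSO. Embryos that died were not scored.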

Assay [9] is described as follows: Tanguay_ZF_120hpf_PE_legacy: (Legacy) Oregon State University Tanguay Lab 120 Hour Post-fertilization zebrafish Assay for Pericardial Edema (AID 2283640).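 For AC50: potency for increased incidence of pericardial edema versus DMSO baseline.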 In short, it runs like this:
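Scoring was binary, by brightfield microscopy at 120 hpf, and skipped where mortality occurred. Wild-type embryos were kept under sealed, foil-covered static exposure at 28C in 0.64% (vol/vol) DMSO.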

A short description of assay [10]: Tanguay_ZF_120hpf_BRAI_legacy: (Legacy) Oregon State University Tanguay Lab 120 Hour Post-fertilization zebrafish Assay for Brain Malformation (AID 2283641). A digest of the protocol: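 Binary brightfield scoring of brain malformation at 120 hpf in Tropical 5D larvae held under static exposure at 28C (0.64% v/v DMSO), non-mortality endpoints skipped if dead. Positive control: 5uM trimethyltin chloride; fit versus DMSO.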

A short description of assay [11]: Tanguay_ZF_120hpf_SOMI_legacy: (Legacy) Oregon State University Tanguay Lab 120 Hour Post-fertilization zebrafish Assay for Somite Malformation (AID 2283647). In short, it runs like this: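 Binary somite-defect scoring at 120 hpf, omitted for embryos that died, in wild-type (Tropical 5D) zebrafish with chorion removed by pronase at 4 hpf; static exposure began 6 hpf, single embryos per well, 28C, 0.64% DMSO; fitted positive versus DMSO.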

Assay [12] in a line: Tanguay_ZF_120hpf_PIG_legacy: (Legacy) Oregon State University Tanguay Lab 120 Hour Post-fertilization zebrafish Assay for Pigmentation Malformation (AID 2283650). In short, it runs like this: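 Tropical 5D wild-type zebrafish embryos, dechorionated with pronase at 4 hpf, were exposed singly from 6 hpf to 120 hpf statically at 28C in sealed, dark plates with 0.64% DMSO; pigmentation scored present/absent by brightfield microscopy, fitted against DMSO.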

The nature of assay [13]: Tanguay_ZF_120hpf_CIRC_legacy: (Legacy) Oregon State University Tanguay Lab 120 Hour Post-fertilization zebrafish Assay for Circulatory Malformation (AID 2283651). In short, it runs like this:
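Dechorionated wild-type 5D zebrafish embryos, one per well, statically exposed from 6 to 120 hpf at 28C with 0.64% DMSO; circulatory malformation scored present/absent by brightfield microscopy at 120 hpf, dead embryos excluded.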

A short description of assay [14]: Tanguay_ZF_120hpf_SWIM_legacy: (Legacy) Oregon State University Tanguay Lab 120 Hour Post-fertilization zebrafish Assay for Swim Bladder Malformation (AID 2283654).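 Note: swim bladder malformation in each larva scored yes or no under brightfield.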 A digest of the protocol:
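Dechorionated Tropical 5D wild-type embryos, placed singly from 6 hpf, were statically exposed at 28C to 120 hpf with 0.64% DMSO final; swim bladder malformation was scored present/absent by brightfield microscopy, gain of signal relative to DMSO controls.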

Assay [15] is described as follows: Tanguay_ZF_120hpf_TRUN_legacy: (Legacy) Oregon State University Tanguay Lab 120 Hour Post-fertilization zebrafish Assay for Truncated Body (AID 2283655). A digest of the protocol: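 Binary presence/absence of truncated body is recorded at 120 hpf by brightfield, with non-mortality endpoints skipped after death. Exposure is static from 6 hpf in sealed dark plates at 28C, using dechorionated wild-type zebrafish, 0.64% DMSO.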

Assay [16] in a line: Tanguay_ZF_120hpf_CFIN_legacy: (Legacy) Oregon State University Tanguay Lab 120 Hour Post-fertilization zebrafish Assay for Caudal Fin Malformation (AID 2283649). In short, it runs like this:
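Binary brightfield scoring of caudal fin defects at 120 hpf after static, light-shielded exposure at 28C from 6 hpf. Tropical 5D embryos, chorion removed with pronase at 4 hpf, final DMSO 0.64%.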

Assay [17] can be described thus: Tanguay_ZF_120hpf_OTIC_legacy: (Legacy) Oregon State University Tanguay Lab 120 Hour Post-fertilization zebrafish Assay for Otic Vesicle Malformation (AID 2283639). In short, it runs like this: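 Tropical 5D wild-type zebrafish embryos statically exposed in 0.64% DMSO at 28C until 120 hpf; 5uM trimethyltin chloride as positive control. Otic vesicle malformation scored present/absent by brightfield; dead embryos not scored; gain fitted versus DMSO.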

Assay [18] can be described thus: Tanguay_ZF_120hpf_PFIN_legacy: (Legacy) Oregon State University Tanguay Lab 120 Hour Post-fertilization zebrafish Assay for Pectoral Fin Malformation (AID 2283648).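 Note: each larva judged yes or no for fin defect by brightfield with dead larvae skipped.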 A digest of the protocol: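 Tropical 5D wild-type embryos, dechorionated with pronase at 4 hpf, were placed singly in wells at 6 hpf and statically exposed until 120 hpf at 28C, sealed and dark, with 0.64% (vol/vol) final DMSO; pectoral fin malformation scored present/absent.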

Read-out in assay [19]: solute carrier (SLC22A6), SLC22A6 (gene 9356)
Kind of assay: LTEA_HepaRG_SLC22A6: Life Technologies and Expression Analysis (LTEA) Assay for solute carrier (SLC22A6) using HepaRG (AID 2283653; active = hit-call score of the fitted dose curve at least 0.9, where 1 is the maximum; inactive = score below 0.9). Particulars: mRNA level, 48 h; actives raise or lower the signal. A digest of the protocol:
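SLC22A6 transcript was measured by TaqMan qRT-PCR, normalized to three housekeeping genes, after 48 h duplicate exposure of HepaRG cells (100 uM top, half-log steps, 0.5% DMSO); bidirectional fit against vehicle.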

Sequence of Cellular tumor antigen p53 (Homo sapiens) (P04637 whole entry, looked up): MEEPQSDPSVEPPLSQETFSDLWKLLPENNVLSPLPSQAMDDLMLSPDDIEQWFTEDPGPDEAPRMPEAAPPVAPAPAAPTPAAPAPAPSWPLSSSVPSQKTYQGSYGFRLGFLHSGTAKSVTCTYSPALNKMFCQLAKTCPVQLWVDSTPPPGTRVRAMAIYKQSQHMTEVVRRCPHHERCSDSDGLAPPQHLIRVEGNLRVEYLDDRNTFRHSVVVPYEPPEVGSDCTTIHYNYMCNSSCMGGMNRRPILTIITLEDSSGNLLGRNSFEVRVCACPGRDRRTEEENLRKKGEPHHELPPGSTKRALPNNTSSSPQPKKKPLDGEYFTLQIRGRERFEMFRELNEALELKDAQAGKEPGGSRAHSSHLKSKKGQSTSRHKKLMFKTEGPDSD

The term AC50 denotes the concentration giving half of the maximal activity seen. Take `CC(C)(O)C(=O)Nc1ccc([N+](=O)[O-])c(C(F)(F)F)c1`: the outcome in assay [1], in assay [2], in assay [3], in [4], in [5] and in assay [10] was inactive. The call in assay [11], in assay [12], in assay [13] and in [14] was inactive. For the same molecule, the AC50 in assay [6] is 21.7 µM (active); in [7], 7.43 µM (active); in assay [8], 23.1 µM (active); in assay [9] it was 23.2 µM (active); in assay [15], 22.1 µM (active).

Turning to `CC#Cc1cc(C)nc(Nc2ccccc2)n1`, the call in [2], in [4], in [5], in [6], in assay [7] and in [8] was inactive. Also, the molecule was called inactive in assay [11], in assay [16], in assay [12], in [13] and in assay [14].

With `CCNc1nc(NC(C)C)nc(SC)n1`, the molecule was classed as inactive in [4], in assay [5], in assay [6], in assay [7], in assay [8] and in assay [17]. Moreover, the call in [9], in assay [10], in assay [11], in assay [16], in [12] and in assay [13] was inactive. In addition, the molecule was classed as inactive in [14] and in [15].

Take `CCOC(=O)C(O)(c1ccc(Cl)cc1)c1ccc(Cl)cc1`: the AC50 in [2] was 81.7 µM (active) and 24.7 µM (active). Besides, the molecule was classed as inactive in [4], in [5], in assay [6], in [7], in assay [8] and in [17]. For the same molecule, the result in [9], in assay [18], in [16], in [12], in [14] and in assay [15] was inactive.

With `Clc1ccc(Cl)cc1`, the outcome in assay [2], in assay [4], in assay [5], in assay [6], in assay [7] and in assay [8] was inactive. Besides, the molecule was called inactive in [17], in assay [9], in [11], in [16], in assay [12] and in assay [13]. In addition, the molecule was called inactive in [19] and in [15].

With `CCCN(CCC)N=O`, the call in assay [4], in assay [5], in [6], in [7], in assay [8] and in assay [9] was inactive. Further, the call in assay [11], in assay [16], in assay [12], in [13], in assay [14] and in assay [15] was inactive.

Regarding `C=CC(=O)NCNC(=O)C=C`, the molecule was classed as inactive in assay [2], in assay [4], in assay [5], in [6], in assay [7] and in assay [8]. The outcome in [17], in [9], in assay [11], in assay [16], in assay [12] and in [13] was inactive. For the same molecule, the result in [14] and in assay [15] was inactive.

As for `CCCCCCCCCc1ccc(O)cc1`, the result in [2], in [4], in assay [5], in assay [6], in [7] and in assay [8] was inactive. The result in [17], in assay [9], in assay [11], in assay [16], in assay [12] and in assay [19] was inactive. Moreover, the result in assay [14] and in assay [15] was inactive.
